G9a block = qHTS Assay for Inhibitors of Histone Lysine Methyltransferase G9a | Histone-lysine N-methyltransferase EHMT2 (Homo sapiens), Q96KQ7 | G9a H3K9 monomethylation, AlphaScreen, 2 h | Potency, µM (top dose mostly 102 µM), for inactives: top-dose activity, negative = inhibition, hits mostly inhibitors | hit rate 8.8% among 350,000; note: potency is the fitted concentration of half-maximal effect; % is set by controls: 0 for no effect and ±100 for the full control effect; nearly all actives have a fitted effect of over 75% in size
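AlphaScreen detection with an anti-monomethyl H3K9 antibody quantified product after a 2 h room-temperature reaction containing 500 nM biotinylated H3K9 peptide, 20 µM SAM and 20 nM enzyme, which had been preincubated 15 min with compound.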
Six1-Eya2 inh = qHTS Assay for Inhibitors of the Six1/Eya2 Interaction; Homeobox protein SIX1 (Homo sapiens) + Protein phosphatase EYA2 (Homo sapiens), …; AlphaScreen GST-Six1/His-Eya2 binding, biochemical; active compounds read low; activity change, % (no concentration beside the values); hit rate 0.56% among 360,000; AID 651725, 2012; in the data active = activity change below about -65%; inconclusive = mostly about -30% to -63%; note: % is set by controls: 0 for no effect and ±100 for the full control effect
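AlphaScreen luminescence read after one hour at 37 °C in darkness. Pin-transferred compounds met GST-Six1 and His-Eya2 protein (5X stock 250 nM/500 nM) plus glutathione donor and Ni-chelate acceptor beads (5X, 50 ug/mL).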
CtBP-E1A blk = qHTS Assay for Inhibitors of the CtBP/E1A Interaction; CtBP / adenovirus E1A interaction (AlphaScreen); AlphaScreen GST-E1A/His-CtBP binding, 1536-well; active compounds read low; activity change, % (concentration not given with the values); hit rate 0.49% among 340,000; in the data active = activity change below about -65%; inconclusive = mostly about -30% to -63%; note: % is set by controls: 0 for no effect and ±100 for the full control effect
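Protein mix (5X: 125 nM each GST-E1A, His-CtBP) was incubated with pinned compound 2 h at 37 deg C in dark, in 50 mM Tris pH 8.0 buffer with 300 mM NaCl. Glutathione donor and nickel acceptor beads followed; AlphaScreen signal read after 1 h.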
JMJD2A Tudor inh = qHTS Assay for Inhibitors of JMJD2A-Tudor Domain; AID 504339, 2011; AlphaScreen JMJD2A-Tudor / H3K4me3 peptide binding; hit rate 4.4% among 390,000; Potency, µM (series often up to 114 µM), for inactives: at the top dose activity change, negative = inhibition, usual class: inhibitors; Lysine-specific demethylase 4A (Homo sapiens), O75164; note: potency is the fitted concentration of half-maximal effect; % is set by controls: 0 for no effect and ±100 for the full control effect; nearly all actives have a fitted effect of over 50% in size
HP1b chromo inh = HTS for Inhibitors of HP1-beta Chromodomain Interactions with Methylated Histone Tails. Chromobox protein homolog 1 (Homo sapiens), P83916. AlphaScreen HP1-beta / biotin-H3K9me3 peptide binding. Potency, µM (doses to about 114 µM), inactives show top-dose activity change, negative = inhibition, hits mostly inhibitors. hit rate 0.56% among 390,000. AID 540317, 2011; note: potency is the fitted concentration of half-maximal effect; nearly all actives have a fitted effect of over 70% in size
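AlphaScreen: HP1-beta (50 nM) preformed 30 min with biotin-H3(1-18)K9me3 peptide (50 nM) in PBS pH 7.4, 0.01% Tween-20. Compound added for 30 min at RT, then streptavidin donor/nickel chelate acceptor beads (10 ug/mL) for 30 min.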
BAZ2B block = qHTS Assay for Inhibitors of BAZ2B. Bromodomain adjacent to zinc finger domain protein 2B (Homo sapiens), Q9UIF8. AlphaScreen BAZ2B-H3K14Ac peptide displacement. Potency, µM (series often up to 114 µM), for the others: top-dose activity change, negative = inhibition, most hits filed as inhibitors. hit rate 4.4% among 360,000; note: potency is the fitted concentration of half-maximal effect; % is set by controls: 0 for no effect and ±100 for the full control effect; nearly all actives have a fitted effect of over 60% in size
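AlphaScreen displacement of biotin-H3(5-23)K14Ac peptide (50 nM final) from BAZ2B (50 nM final) in PBS pH 7.4, 0.01% Tween-20; complex preformed 30 min RT, then compounds (top 110 uM) 30 min RT, beads 20 min dark.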
* hit, by the source's call; [ ] = dose if it differs, or a comment. Only some compounds are listed: those with a hit (about 10% of all), similar ones and a draw of the others. Unless noted, calls come from the whole dose curve; as a rule, active = well fitted inhibition curve with a large enough effect; inconclusive = small, poorly fitted or top-dose-only effect; inactive = no such curve, though single readings can be large or run the other way.

Results for CC(=O)N[C@H](C(=O)N[C@@H](C)C(=O)N[C@H](C#N)CC(=O)O)C(C)C ?
G9a block: 4%[12.7 µM]; BAZ2B block: 1%

How did CC(C)(C)Cc1nnc(NS(=O)(=O)c2ccc([N+](=O)[O-])cc2)s1 do in these assays?
G9a block: -12%; Six1-Eya2 inh: 5; CtBP-E1A blk: 5; JMJD2A Tudor inh: -6%; HP1b chromo inh: 18%; BAZ2B block: inconclusive

Results for O=C(/C=C/c1ccc(O)c(O)c1)OC1C(O)CC(OC(=O)/C=C/c2ccc(O)c(O)c2)(C(=O)O)CC1O (stereo not given) ?
G9a block: 32µM*; Six1-Eya2 inh: -16; CtBP-E1A blk: 6; JMJD2A Tudor inh: 22µM*; HP1b chromo inh: 30%; BAZ2B block: -10%

Results for CCc1ncc(CN2CCCC(C(=O)Nc3cccc(-c4cccc(C)c4)c3)C2)cn1 (stereo not given) ?
G9a block: -4%; Six1-Eya2 inh: -2; CtBP-E1A blk: -1; JMJD2A Tudor inh: 79µM*; HP1b chromo inh: -13%; BAZ2B block: -18%

Results for COc1cc(S(=O)(=O)NCCc2c(C)[nH]c3ccccc23)c(C)cc1C ?
G9a block: inconclusive; JMJD2A Tudor inh: 28µM*; HP1b chromo inh: inconclusive; BAZ2B block: 35µM*

Results for CC(C)NC(=O)C1(C)CN(S(C)(=O)=O)CC(=O)N1C1CCN(Cc2ccccc2)CC1 (stereo not given) ?
Six1-Eya2 inh: 2; CtBP-E1A blk: 21

Results for CC(C)N=c1cc2n(-c3ccc(Cl)cc3)c3ccccc3nc-2cc1Nc1ccc(Cl)cc1 ?
G9a block: 2.5µM*; Six1-Eya2 inh: inconclusive; CtBP-E1A blk: -20; JMJD2A Tudor inh: 7.1µM*; HP1b chromo inh: 4.5µM*

Results for O=C(CC(c1ccccc1)c1ccccc1)OCn1nnc2ccccc2c1=O ?
G9a block: -34%[59 µM]; Six1-Eya2 inh: 8; CtBP-E1A blk: 12; JMJD2A Tudor inh: -9%; HP1b chromo inh: 28%; BAZ2B block: 12%

How did CC(=O)NCCNc1nc2cc(-c3ccc4c(ccn4C)c3)sc2c(=O)n1C do in these assays?
Six1-Eya2 inh: -6; CtBP-E1A blk: 1

Results for O=C1NC2(NN1c1ccccc1)C1CC3CC(C1)CC2C3 (stereo not given) ?
G9a block: inconclusive; Six1-Eya2 inh: 1; CtBP-E1A blk: 6; JMJD2A Tudor inh: 2%; HP1b chromo inh: 23%; BAZ2B block: 13%

Results for CCN(CC)S(=O)(=O)c1nnc(NC(=O)c2ccc(C(C)C)cc2)s1 ?
G9a block: -17%[59 µM]; JMJD2A Tudor inh: -16%; HP1b chromo inh: 13%; BAZ2B block: -13%

What do the screens show for `CN1CCN(c2ccc([N+](=O)[O-])cc2NC(=O)c2ccccc2Cl)CC1`?
G9a block: -10%[0.501 µM]; Six1-Eya2 inh: -9; CtBP-E1A blk: -12; JMJD2A Tudor inh: -6%; HP1b chromo inh: 8%; BAZ2B block: inconclusive

Results for O=C(CN1C(=O)c2ccccc2C1=O)Nc1cccc(S(=O)(=O)Nc2ccccc2Cl)c1 ?
G9a block: inconclusive; Six1-Eya2 inh: -68*; CtBP-E1A blk: -68*; JMJD2A Tudor inh: -36%; HP1b chromo inh: -10%; BAZ2B block: -29%

Results for CN1CCN(S(=O)(=O)c2ccc(N(C)Cc3ccc(C(F)(F)F)cc3)c([N+](=O)[O-])c2)CC1 ?
G9a block: -13%[12.7 µM]; Six1-Eya2 inh: inconclusive; CtBP-E1A blk: -14; JMJD2A Tudor inh: 25µM*; HP1b chromo inh: inconclusive; BAZ2B block: 40µM*

What do the screens show for `Cc1ccc(C)c(-n2c3nc(=O)n(C)c(=O)c-3cc3ccccc32)c1`?
G9a block: 79µM*; Six1-Eya2 inh: 0; JMJD2A Tudor inh: -15%; HP1b chromo inh: 36%; BAZ2B block: -35%

How did Cc1ccc(NC(=O)C2CCN(c3nc(-c4ccc(C(C)C)cc4)no3)CC2)c(Cl)c1 do in these assays?
G9a block: 15%[59 µM]; JMJD2A Tudor inh: -18%; HP1b chromo inh: 18%[57 µM]; BAZ2B block: 8%

Results for Cc1ccc(S(=O)(=O)N2CCC(N3CCN(Cc4ccccc4)C(=O)C3=O)CC2)cc1C ?
G9a block: 7%[59 µM]; JMJD2A Tudor inh: -22%; HP1b chromo inh: 17%; BAZ2B block: -2%

Results for CCOC(=O)c1c(C)n(C)c2ccc(OC)c(NC(=O)CN3CCN(C(=O)c4ccco4)CC3)c12 ?
G9a block: 32µM*; Six1-Eya2 inh: 26; CtBP-E1A blk: 31; JMJD2A Tudor inh: -7%; HP1b chromo inh: 29%; BAZ2B block: -12%

What do the screens show for `CN(C)/C=C1\C(=O)ON=C1c1ccccc1`?
G9a block: inconclusive; Six1-Eya2 inh: 12; CtBP-E1A blk: 2; JMJD2A Tudor inh: -8%; HP1b chromo inh: 23%; BAZ2B block: -2%

What do the screens show for `O=C(N/N=C/c1cc([N+](=O)[O-])ccc1O)C(O)(c1ccccc1)c1ccccc1`?
Six1-Eya2 inh: inconclusive; CtBP-E1A blk: inconclusive; JMJD2A Tudor inh: 79µM*; HP1b chromo inh: 28%; BAZ2B block: inconclusive

What do the screens show for `CN(C)c1cccc2c1c(NC(=O)Nc1ccccc1)nn2C`?
G9a block: 35µM*; Six1-Eya2 inh: -21; JMJD2A Tudor inh: inconclusive; HP1b chromo inh: 10%; BAZ2B block: -33%

What do the screens show for `Cc1ccc(Cl)cc1N1CCN(C(=O)Cn2nc(C)n3c(cc4sccc43)c2=O)CC1`?
G9a block: -24%[59 µM]; JMJD2A Tudor inh: -15%; HP1b chromo inh: 27%; BAZ2B block: -3%

Results for COc1ccc(S(=O)(=O)Nc2cc(S(=O)(=O)c3ccccc3)c(O)c(C)c2C)cc1 ?
G9a block: -43%[59 µM]; JMJD2A Tudor inh: -10%; HP1b chromo inh: 14%; BAZ2B block: -8%

How did Cc1ccc(S(=O)(=O)ON2C(=O)c3cccc4cccc(c34)C2=O)cc1 do in these assays?
G9a block: 28%[59 µM]; Six1-Eya2 inh: inconclusive; JMJD2A Tudor inh: -24%; HP1b chromo inh: 54%; BAZ2B block: -2%

Results for O=C(N/N=C/C=C/c1ccccc1)c1cnccn1 ?
G9a block: -5%; Six1-Eya2 inh: 13; CtBP-E1A blk: 0; JMJD2A Tudor inh: -25%; HP1b chromo inh: 54%; BAZ2B block: 12%

Assay outcomes as filed in PubChem BioAssay.
